Consider eight compounds from PubChem BioAssay (NCI).

Values joined by “and” are separate entries in the source; they are usually repeats but may differ in a detail not shown here. Equal entries are not always repeated. Compounds without any hit were thinned out: in the full panel of roughly 83,000, 20% have a hit.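 The endpoint reported here, percent growth, reads 100 for growth as untreated, 0 for no net growth and -100 for all cells dead.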 Active and inactive are the calls of the source. How the source made its calls: active means growth percent below 10; inactive means the rest.

Test systems include NCI-H226 lung; NCI-H322M lung; HOP-62 NSCLC; NCI-H460 lung; HOP-92 NSCLC; NCI-H522 lung; A549/ATCC NSCLC; 786-0 renal; COLO 205 colon; DU-145 prostate; MALME-3M melanoma; MDA-MB-231 breast; RXF 393 renal; SF-268 CNS; SF-295 CNS; SF-539 CNS; UACC-257 melanoma; M14 melanoma; K-562 leukemia.
Common to all, as to test: NCI-60 one-dose screen, 48 h (100 = growth as untreated, 0 = no growth, -100 = all killed)
Settings in all cases: 10 µM unless noted

On to `CC12CCC(CC1)C(C)(C)O2`, for which the growth is 104% (inactive) in the assay with NCI-H226 lung; 101% (inactive) in the assay with NCI-H322M lung; 110% (inactive) with HOP-62 NSCLC; 118% (inactive) in the assay on NCI-H460 lung; 105% (inactive) in the assay with HOP-92 NSCLC; 95% (inactive) in the assay on NCI-H522 lung. Moreover, the growth was 102% (inactive) with A549/ATCC NSCLC; 94.5% (inactive) with 786-0 renal; 110% (inactive) in the assay with COLO 205 colon; 110% (inactive) in the assay on DU-145 prostate; 101% (inactive) with MALME-3M melanoma; 100% (inactive) with MDA-MB-231 breast. Moreover, the growth in the assay on RXF 393 renal was 117% (inactive); with SF-268 CNS, 119% (inactive); in the assay with SF-295 CNS it was 91% (inactive); in the assay on SF-539 CNS it was 103% (inactive); with UACC-257 melanoma it was 108% (inactive); with M14 melanoma it was 99.7% (inactive).

`CCC(=O)C(CC)c1cccc(OC)c1` (stereo not given): the growth in the assay with NCI-H226 lung is 102% (inactive); with NCI-H322M lung it was 101% (inactive); in the assay with HOP-62 NSCLC, 122% (inactive); in the assay with NCI-H460 lung, 107% (inactive); in the assay on HOP-92 NSCLC it was 97.3% (inactive); in the assay with NCI-H522 lung, 102% (inactive). Also, the growth was 106% (inactive) with A549/ATCC NSCLC; 103% (inactive) in the assay on 786-0 renal; 117% (inactive) in the assay on COLO 205 colon; 114% (inactive) with DU-145 prostate; 101% (inactive) with MALME-3M melanoma; 111% (inactive) with MDA-MB-231 breast. In addition, the growth was 107% (inactive) in the assay on RXF 393 renal; 120% (inactive) in the assay on SF-268 CNS; 100% (inactive) with SF-295 CNS; 115% (inactive) with SF-539 CNS; 100% (inactive) with UACC-257 melanoma; 101% (inactive) in the assay on M14 melanoma.

As to `CN1CCN(CCC=C2c3ccccc3Sc3ccc(S(=O)(=O)N(C)C)cc32)CC1`, the growth in the assay with NCI-H226 lung was 111% (inactive) and 108% (inactive); in the assay on NCI-H322M lung, 66.9% (inactive) and 77.2% (inactive); in the assay with HOP-62 NSCLC, 75.9% (inactive) and 83.8% (inactive); in the assay with NCI-H460 lung it was 82.7% (inactive) and 82% (inactive); in the assay on NCI-H522 lung, 44.2% (inactive) and 58.5% (inactive); with A549/ATCC NSCLC, 69.3% (inactive) and 79.6% (inactive). Further, the growth with 786-0 renal was 41.6% (inactive) and 58.5% (inactive); in the assay with COLO 205 colon it was -83.1% (active) and 44% (inactive); in the assay with DU-145 prostate, 88.1% (inactive) and 101% (inactive); in the assay with K-562 leukemia it was 1.04% (active) and -15.5% (active); in the assay with MALME-3M melanoma it was -13.1% (active) and 40.5% (inactive); in the assay with MDA-MB-231 breast, 42.8% (inactive) and 69.3% (inactive). The growth with RXF 393 renal is 30.4% (inactive) and 60% (inactive); with UACC-257 melanoma it was -83.1% (active) and -57.7% (active); in the assay with M14 melanoma, -67% (active) and -79.2% (active).

As to `Cc1ccc(-c2noc(C)n2)cc1`, the growth in the assay with NCI-H226 lung was 93.8% (inactive); with HOP-62 NSCLC it was 100% (inactive); in the assay with NCI-H460 lung it was 106% (inactive); in the assay with HOP-92 NSCLC it was 92.1% (inactive); with NCI-H522 lung it was 99.3% (inactive); with A549/ATCC NSCLC, 93.6% (inactive). Moreover, the growth was 102% (inactive) in the assay with 786-0 renal; 113% (inactive) in the assay with COLO 205 colon; 115% (inactive) in the assay on DU-145 prostate; 96.1% (inactive) in the assay on K-562 leukemia; 108% (inactive) in the assay on MALME-3M melanoma; 111% (inactive) in the assay with MDA-MB-231 breast. For the same compound, the growth with RXF 393 renal was 94.2% (inactive); in the assay with SF-268 CNS, 111% (inactive); in the assay with SF-295 CNS, 95.2% (inactive); in the assay on SF-539 CNS, 98.7% (inactive); with UACC-257 melanoma, 92.9% (inactive); in the assay with M14 melanoma it was 110% (inactive).

Regarding `COc1ccc2ccccc2c1/C=N/N1CCCCC1`, the growth was 102% (inactive) in the assay on NCI-H226 lung; 105% (inactive) in the assay on NCI-H322M lung; 101% (inactive) in the assay with HOP-62 NSCLC; 109% (inactive) in the assay on NCI-H460 lung; 67.8% (inactive) with HOP-92 NSCLC; 86.9% (inactive) with NCI-H522 lung. The growth in the assay with A549/ATCC NSCLC was 95.7% (inactive); in the assay on 786-0 renal, 96.1% (inactive); in the assay with COLO 205 colon, 102% (inactive); in the assay with DU-145 prostate, 108% (inactive); with K-562 leukemia, 91.5% (inactive); in the assay on MDA-MB-231 breast, 99.4% (inactive). Further, the growth with RXF 393 renal is 100% (inactive); with SF-295 CNS, 96.4% (inactive); in the assay on SF-539 CNS, 89.5% (inactive); in the assay with UACC-257 melanoma, 99.7% (inactive); in the assay on M14 melanoma, 108% (inactive).

Turning to `NC(=S)NS(=O)(=O)c1ccc(N)cc1`, the growth is 96% (inactive) with NCI-H226 lung; 96.7% (inactive) in the assay on HOP-62 NSCLC; 109% (inactive) in the assay on NCI-H460 lung; 103% (inactive) in the assay with HOP-92 NSCLC; 102% (inactive) in the assay with NCI-H522 lung; 101% (inactive) in the assay with A549/ATCC NSCLC. The growth was 105% (inactive) in the assay with 786-0 renal; 108% (inactive) with COLO 205 colon; 125% (inactive) in the assay on DU-145 prostate; 103% (inactive) in the assay with K-562 leukemia; 96.6% (inactive) in the assay on MALME-3M melanoma; 117% (inactive) with MDA-MB-231 breast. The growth was 101% (inactive) in the assay with RXF 393 renal; 107% (inactive) with SF-268 CNS; 94.7% (inactive) with SF-295 CNS; 98.7% (inactive) with SF-539 CNS; 101% (inactive) in the assay on UACC-257 melanoma; 106% (inactive) in the assay on M14 melanoma.

Regarding `CCN(CC)CCC(CNc1c2ccc([N+](=O)[O-])cc2nc2cc(OC)c(OC)cc12)c1ccccc1` (stereo not given), the growth in the assay with NCI-H226 lung was -65.3% (active) and -61.1% (active); in the assay with NCI-H322M lung, -39.9% (active) and -76.5% (active); with HOP-62 NSCLC it was -9.52% (active) and -86.4% (active); with NCI-H460 lung it was 6.85% (active) and -100% (active); in the assay on HOP-92 NSCLC, -42.2% (active); in the assay on NCI-H522 lung it was -45% (active) and -79.4% (active). For the same compound, the growth was -74.2% (active) and -91.6% (active) in the assay with 786-0 renal; -49.7% (active) and -100% (active) in the assay with COLO 205 colon; -85.2% (active) and -100% (active) in the assay on DU-145 prostate; -18.8% (active) in the assay with K-562 leukemia; -80.1% (active) and -89.1% (active) in the assay with MALME-3M melanoma; -58.4% (active) and -94.9% (active) in the assay on MDA-MB-231 breast. In addition, the growth was -89.8% (active) in the assay on RXF 393 renal; -48.5% (active) and -98.7% (active) in the assay with SF-268 CNS; 3.98% (active) and -90.3% (active) in the assay with SF-295 CNS; -86.9% (active) and -100% (active) with SF-539 CNS; -41.2% (active) and -97.1% (active) in the assay with UACC-257 melanoma; -63.2% (active) and -97.4% (active) in the assay with M14 melanoma.

Regarding `CN1C(=O)C(N=Nc2ccc([N+](=O)[O-])cc2)SC1=S` (stereo not given), the growth is 80.9% (inactive) and 70.3% (inactive) in the assay with NCI-H226 lung; 62.2% (inactive) and 71.8% (inactive) in the assay with NCI-H322M lung; 41.1% (inactive) and 53.7% (inactive) in the assay with HOP-62 NSCLC; 37.7% (inactive) and 45.3% (inactive) in the assay on NCI-H460 lung; 61.2% (inactive) and 62.9% (inactive) in the assay with HOP-92 NSCLC; 52.9% (inactive) and 68.1% (inactive) in the assay with NCI-H522 lung. Moreover, the growth in the assay with 786-0 renal is 70.2% (inactive) and 75.1% (inactive); in the assay with COLO 205 colon, 67% (inactive) and 74.4% (inactive); in the assay with DU-145 prostate it was 90.7% (inactive) and 89.2% (inactive); in the assay with K-562 leukemia, 43.1% (inactive); in the assay with MALME-3M melanoma, 80.1% (inactive) and 99.9% (inactive); in the assay with MDA-MB-231 breast, 76.7% (inactive) and 87% (inactive). The growth in the assay with RXF 393 renal is 80% (inactive) and 94.2% (inactive); with SF-268 CNS, 65.2% (inactive) and 67.6% (inactive); in the assay on SF-295 CNS, 185% (inactive) and 46.3% (inactive); in the assay on SF-539 CNS it was 67.2% (inactive) and 68.2% (inactive); with UACC-257 melanoma, 76.3% (inactive) and 84.2% (inactive); in the assay with M14 melanoma, 59.6% (inactive) and 59.5% (inactive).
